ULK1 primary: ULK1 kinase inhibitors, primary screen, biochemical, AlphaScreen; AlphaScreen Atg13 phosphorylation by ULK1, luminescence; Serine/threonine-protein kinase ULK1 (Homo sapiens), O75385; AID 1259251, 2017; 30,000 tested, 1.9% active; inhibition, % at 5.96 µM; in the data active means inhibition above about 43%;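 further: 0% = median of compound wells and 100% = no enzyme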
ASK1 primary: ASK1 kinase inhibitors, primary screen, biochemical, AlphaScreen | AlphaScreen MKK6 phosphorylation by ASK1, luminescence | inhibition, % at 7.44 µM | 22,000 tested, 0.99% active | Mitogen-activated protein kinase kinase kinase 5 (Homo sapiens), Q99683 | AID 1159602, 2016; in the data active means inhibition above about 35%;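 further: 0% = median of compound wells and 100% = no enzyme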
An asterisk follows results filed as active; · = no result shown. This is a sample that favours compounds with a hit; in the whole collection about 2.4% have one here.

SMILES	ULK1 primary	ASK1 primary
Cc1ccc(-c2ncn(-c3ccc(Nc4ncc(F)c(-c5cnn(C)c5)n4)cc3)n2)cn1	-1	18
CNC(=O)c1ccccc1Nc1cc(Nc2ccc(N3CCOCC3)cc2F)ncc1C(F)(F)F	89*	-1
Cc1cnc(Nc2ccccc2)nc1NCCOc1ccccc1	15	3
CCCNc1nc(N2CCN(c3ccccn3)CC2)nc2c1ncn2-c1ccsc1	5	16
Cc1cnc(Nc2ccc(-n3cnc(N4CCOCC4)n3)cc2)cc1Nc1ccccc1C(N)=O	27	-31
COc1ccc(CC(=O)Nc2cc(Nc3ccccc3C(N)=O)c(C(F)(F)F)cn2)cc1	76*	32
CCCNc1nc(Nc2nc3ccccc3n2C)nc2c1ncn2C1CCCCC1	41	2
CC(=O)c1cccc(-c2nc(Nc3ccc(N4CCOCC4)cc3)c3ncn(C(C)C)c3n2)c1	56*	25
NC(=O)c1ccc(-c2nc(Nc3ccc(N4CCOCC4)cc3)c3ncn(Cc4ccc(C(F)(F)F)cc4)c3n2)cc1	0	22
CCN(Cc1ccccc1)C(=O)Nc1ccc(-c2cn[nH]c2)cc1OC1CCN(S(C)(=O)=O)CC1	4	-14
Cn1c(Nc2nc(Nc3ccc(N4CCOCC4)cc3)c3[nH]cnc3n2)nc2ccccc21	2	15
[In+3]	-11	·
COc1ccc(-c2ncc(C)c(Nc3cc(OC)c(OC)c(OC)c3)n2)cc1	67*	22
Cc1cc(Nc2ccccc2)nc(Nc2ccncn2)n1	0	7
COc1cc(Nc2nc(-c3ccc(C(=O)NC4CC4)cc3)ncc2C)cc(OC)c1OC	35	21
CCOc1nc2cccc(C(=O)OC(C)OC(=O)OC3CCCCC3)c2n1Cc1ccc(-c2ccccc2-c2nn[nH]n2)cc1 (centres undefined)	53*	·
N[C@H](Cc1ccc(Br)cc1)C(=O)N1CCC(c2nc(-c3ccncc3)no2)CC1	24	-9
O=C(NCc1cccc(C(F)(F)F)c1)c1ccnc(Nc2ccccn2)c1	1	-2
Cn1cc(-c2ccc3cnc(Nc4ccc(-n5cnc(N6CCOCC6)n5)cc4)nc3c2OCCN2CCOCC2)cn1	33	1
COC1=C(N)C(=O)c2nc(-c3nc(C(=O)O)c(C)c(-c4ccc(OC)c(OC)c4O)c3N)ccc2C1=O	84*	·
CCCNc1cc(C)nc(-c2ccc(C(=O)NC3CC3)cc2)n1	0	4
CC(=O)Nc1ccc(Nc2nc(Nc3ccc(-n4ccnc4)cc3)nc3nc[nH]c23)cc1	52*	-13
OCCNc1nc(Nc2ccc(-n3ccnc3)cc2)nc2nc[nH]c12	56*	-60
Nc1nc(N2CCN(c3ccccn3)CC2)nc2c1ncn2-c1ccccc1	4	7
COc1ccc(CC(=O)Nc2ncc3ccc(-c4cn[nH]c4)cc3c2C#N)cc1	5	-39
SMILES	ULK1 primary	ASK1 primary
CC(=O)Nc1ccc(NC(=O)c2cccc(Nc3ccc(-n4ccnc4)cc3)n2)cc1	16	-2
c1ccc2nc(Nc3ccc(-n4cnc(N5CCOCC5)n4)cc3)ncc2c1	46*	-7
CCCNc1nc(NCc2ccc3c(c2)OCO3)nc2c1ncn2CCN1CCCC1=O	-3	-1
NC(C(=O)N1CCCN(C(=O)c2ccc3[nH]ncc3c2)CC1)c1cccc(Cl)c1 (centres undefined)	-11	-14
CCCNc1nc(N2CCCC(C(=O)N(CC)CC)C2)nc2nc[nH]c12 (centres undefined)	2	-2
O=C(Nc1ccc(N2CCOCC2)cc1)C1CCN(c2ccc(Nc3ccc(C(F)(F)F)cc3)nn2)CC1	25	16
CC(=O)Nc1ccc(NC(=O)c2ccc(-c3cccc(C(C)=O)c3)s2)cc1	0	-1
O=C1Cc2cc(Nc3ccnc(Nc4ccc(N5CCOCC5)cc4)c3)ccc2N1	19	18
COc1cccc(CN(CCCN2CCN(C)CC2)C(=O)c2cc3ccc(-c4cn[nH]c4)cc3[nH]2)c1	-2	2
Cc1ncn(-c2ccc(N(c3ncc4cccc(-c5cnn(C(C)C)c5)c4n3)C(C)C)cc2)n1	92*	-3
FC(F)(F)c1ccc(Cn2cnc3c(NC4CCN(Cc5ccccc5)CC4)nc(Nc4ccccc4)nc32)cc1	-7	2
NC(Cc1ccccc1)c1nc2ccc(-c3cncc4ccccc34)cc2[nH]1 (centres undefined)	57*	4
Cc1nc(C)n(-c2ccc(Nc3ncc(Br)c(-c4cnn(C)c4)n3)cc2)n1	87*	-93
c1cc(Nc2nc(NC3CC3)c3[nH]cnc3n2)ccn1	52*	-24
COc1ccc(CCNc2nc(OC)nc(-c3ccc(OC)nc3)n2)cc1	-15	8
CN1CCN(c2ccc(Nc3cc(Nc4ccccc4C(N)=O)ccn3)cc2)CC1	40	7
CN1Cc2cccc(Nc3cc(Nc4cccc5c4C(=O)N(C)C5)c(C(F)(F)F)cn3)c2C1=O	-7	15
c1cc(-n2cnc(N3CCOCC3)n2)ccc1Nc1ncc2cc(-c3cn[nH]c3)ccc2n1	11	9
CC(C)n1cnc2c(Nc3ccc4c(c3)OCO4)nc(NCc3ccc4c(c3)OCO4)nc21	-11	40*
c1ccc(CNc2nc(Nc3ccc(N4CCOCC4)cc3)nc3c2ncn3C2CCCCC2)cc1	9	5
O=C(Nc1ccc(N2CCOCC2)cc1)c1csc(Nc2ccncn2)n1	42	-14
COc1cccc(CN(CCN)C(=O)Nc2ccc(-c3cn[nH]c3)cc2OCCCO)c1	78*	20
O=C(c1ccc(Nc2ccc3[nH]ncc3c2)nc1)N1CCOCC1	-2	-9
Cc1cncc2cccc(N3CCN(C(=O)[C@H](C)O)CC3)c12	-1	-2
O=C(NCCOc1ccccc1)c1cccc(Nc2ccncc2)c1	8	-23
SMILES	ULK1 primary	ASK1 primary
CC(=O)c1cccc(-c2cccc(C(=O)NCCCN3CCCC3=O)n2)c1	0	-10
CCN(CC)C(=O)C1CCCN(c2cc(C(=O)Nc3ccc(N4CCOCC4)cc3)ccn2)C1 (centres undefined)	60*	-36
O=C(Nc1ccc(N2CCOCC2)cc1)c1ccnc(NCCN2CCOCC2)c1	47*	-18
CC(C)N(CCNc1cc(N2CCN(c3ccccn3)CC2)ncn1)C(C)C	7	-2
O=C(Nc1ccc(-c2cn[nH]c2)cc1)C1COc2ccccc2O1 (centres undefined)	-2	12
CCCNc1nc(Nc2cccc(N(C)C)c2)nc2c1ncn2Cc1ccc(C(F)(F)F)cc1	15	18
c1nc2nc(Nc3ccc(N4CCOCC4)cc3)nc(Nc3ccc(N4CCOCC4)cc3)c2[nH]1	14	20
NC(=O)c1ccc(-c2nc(NCc3cccnc3)c3ncn(-c4ccccc4)c3n2)cc1	27	3
Cc1nc(Nc2ccccc2)cc(-c2cncc(-c3ccccc3)c2)n1	0	·
Oc1ccc(CCNc2nc(Nc3ccc(-n4ccnc4)cc3)nc3nc[nH]c23)cc1	50*	-66
CC(C)n1cnc2c(Nc3ccc4c(c3)OCO4)nc(Nc3ccc(-n4ccnc4)cc3)nc21	55*	26
CNC(=O)c1ccccc1Nc1cc(Nc2ccc3c(c2)CCC(=O)N3C)ncc1C(F)(F)F	89*	-12
CC(C)(Oc1ccccc1)C(=O)OCCN1CCOCC1	1	·
COc1cc(NC(=O)Cc2cn(-c3ccc(N4CCN(c5ccccn5)CC4)nn3)c3ccccc23)cc(OC)c1OC	25	18
CCn1cc(-c2ccc3cnc(Nc4ccc(-n5cnc(N6CCOCC6)n5)cc4)nc3c2Cl)cn1	78*	3
Nc1cccc(-c2nc(NCc3cccnc3)c3[nH]cnc3n2)c1	69*	-12
O=C(Nc1ccccc1)c1ccnc(N2CCc3ccccc3C2)c1	-5	4
CCNc1cc(C(=O)Nc2ccc(N3CCOCC3)cc2)ccn1	31	10
CN(C)CCNC(=O)c1ccccc1Nc1ccnc(Nc2ccc(N3CCOCC3)cc2)c1	1	-12
Cc1cnc(-c2ccc(N3CCOCC3)nc2)nc1Nc1ccccc1	44*	0
CN(C)[C@@H]1C(=O)C(C(=O)NCN2CCCC2)=C(O)[C@@]2(O)C(=O)C3=C(O)c4c(O)cccc4[C@@](C)(O)C3CC12 (some centres undefined)	28	·

From PubChem BioAssay
